Measurements reported in article PMC11006913.
Residue numbers refer to the chain shown, from its start.

Tests used:
Assay in all cases: PBM; 200 nM protein, PBS
Conditions in all cases: dsDNA, one strand shown
VENTX [1] = target: T1, VENTX (Homo sapiens, UniProt O95231 78-163, R121Q)
T1 sequence: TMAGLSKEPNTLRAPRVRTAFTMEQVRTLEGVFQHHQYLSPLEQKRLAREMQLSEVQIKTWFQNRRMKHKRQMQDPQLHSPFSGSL

VENTX [2] = target: T2, VENTX (Homo sapiens, UniProt O95231 78-163)
T2 sequence: T1 sequence with Q44R

VENTX [3] = target: T3, VENTX (Homo sapiens, UniProt O95231 78-163, Y115F)
T3 sequence: T1 sequence with Y38F, Q44R

VAX1 [4] = target: VAX1 (Homo sapiens, UniProt Q5SQQ9 86-172)
VAX1 (Homo sapiens, UniProt Q5SQQ9 86-172), sequence (Q5SQQ9 86-172): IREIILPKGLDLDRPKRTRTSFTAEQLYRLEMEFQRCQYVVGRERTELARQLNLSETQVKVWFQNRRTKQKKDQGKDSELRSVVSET

VAX1 [5] = target: VAX1 (Homo sapiens, UniProt Q5SQQ9 86-172, T142I)
VAX1 (Homo sapiens, UniProt Q5SQQ9 86-172, T142I), sequence (Q5SQQ9 86-172 T142I): as the sequence (Q5SQQ9 86-172) above, with T57I counted along it

VAX1 [6] = target: VAX1 (Homo sapiens, UniProt Q5SQQ9 86-172, K157R)
VAX1 (Homo sapiens, UniProt Q5SQQ9 86-172, K157R), sequence (Q5SQQ9 86-172 K157R): as the sequence (Q5SQQ9 86-172) above, with K72R counted along it

HOXA2 [7] = target: HOXA2 (Homo sapiens, UniProt O43364 129-215, R185T)
HOXA2 (Homo sapiens, UniProt O43364 129-215, R185T), sequence (O43364 129-215 R185T): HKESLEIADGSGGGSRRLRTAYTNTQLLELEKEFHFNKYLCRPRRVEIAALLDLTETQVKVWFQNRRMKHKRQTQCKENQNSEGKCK

HOXA4 = HOXA4 (Homo sapiens, UniProt Q00056 201-287, R217L)
HOXA4, sequence (Q00056 201-287 R217L): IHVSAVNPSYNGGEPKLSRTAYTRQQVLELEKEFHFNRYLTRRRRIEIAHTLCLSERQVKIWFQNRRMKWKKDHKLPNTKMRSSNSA

HOXA2 [8] = target: HOXA2 (Homo sapiens, UniProt O43364 129-215, R185K)
HOXA2 (Homo sapiens, UniProt O43364 129-215, R185K), sequence (O43364 129-215 R185K): as the sequence (O43364 129-215 R185T) above, with T57K counted along it

HOXA2 [9] = target: HOXA2 (Homo sapiens, UniProt O43364 129-215, Y150S)
HOXA2 (Homo sapiens, UniProt O43364 129-215, Y150S), sequence (O43364 129-215 Y150S): as the sequence (O43364 129-215 R185T) above, with Y22S, T57R counted along it

HOXA2 [10] = target: HOXA2 (Homo sapiens, UniProt O43364 129-215)
HOXA2 (Homo sapiens, UniProt O43364 129-215), sequence (O43364 129-215): as the sequence (O43364 129-215 R185T) above, with T57R counted along it

ALX3 = ALX3 (Homo sapiens, UniProt O95076 139-225, N203Q)
ALX3, sequence (O95076 139-225 N203Q): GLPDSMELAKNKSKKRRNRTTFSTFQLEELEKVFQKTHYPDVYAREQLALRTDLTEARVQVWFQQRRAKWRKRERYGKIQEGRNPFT

PAX4 [11] = target: T4, PAX4 (Homo sapiens, UniProt O43316 9-242, F177V)
T4 sequence: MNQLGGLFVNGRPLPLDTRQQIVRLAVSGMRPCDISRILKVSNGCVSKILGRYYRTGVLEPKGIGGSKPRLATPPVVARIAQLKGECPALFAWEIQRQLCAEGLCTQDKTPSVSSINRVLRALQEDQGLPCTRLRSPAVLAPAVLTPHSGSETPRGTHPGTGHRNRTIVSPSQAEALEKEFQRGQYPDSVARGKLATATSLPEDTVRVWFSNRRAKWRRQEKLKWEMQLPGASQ

PAX4 [12] = target: T5, PAX4 (Homo sapiens, UniProt O43316 9-242, R227W)
T5 sequence: T4 sequence with V169F, R219W

ALX1 [13] = target: ALX1 (Homo sapiens, UniProt Q15699 118-204, L144V)
ALX1 (Homo sapiens, UniProt Q15699 118-204, L144V), sequence (Q15699 118-204 L144V): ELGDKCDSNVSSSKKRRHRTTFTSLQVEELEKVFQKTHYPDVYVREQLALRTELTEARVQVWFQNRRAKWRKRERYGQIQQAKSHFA

ALX1 [14] = target: ALX1 (Homo sapiens, UniProt Q15699 118-204, L144R)
ALX1 (Homo sapiens, UniProt Q15699 118-204, L144R), sequence (Q15699 118-204 L144R): as the sequence (Q15699 118-204 L144V) above, with V27R counted along it

ALX1 [15] = target: ALX1 (Homo sapiens, UniProt Q15699 118-204)
ALX1 (Homo sapiens, UniProt Q15699 118-204), sequence (Q15699 118-204): as the sequence (Q15699 118-204 L144V) above, with V27L counted along it

HOXB6 [16] = target: HOXB6 (Homo sapiens, UniProt P17509 132-218, K202E)
HOXB6 (Homo sapiens, UniProt P17509 132-218, K202E), sequence (P17509 132-218 K202E): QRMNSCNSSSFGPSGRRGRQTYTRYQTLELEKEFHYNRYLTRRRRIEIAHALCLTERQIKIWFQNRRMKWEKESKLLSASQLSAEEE

HOXB6 [17] = target: HOXB6 (Homo sapiens, UniProt P17509 132-218)
HOXB6 (Homo sapiens, UniProt P17509 132-218), sequence (P17509 132-218): as the sequence (P17509 132-218 K202E) above, with E71K counted along it

HOXB9 [18] = target: HOXB9 (Homo sapiens, UniProt P17482 171-250, T197M)
HOXB9 (Homo sapiens, UniProt P17482 171-250, T197M), sequence (P17482 171-250 T197M): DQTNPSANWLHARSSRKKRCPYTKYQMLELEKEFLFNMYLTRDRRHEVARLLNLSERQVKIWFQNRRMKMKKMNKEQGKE

HOXC9 [19] = target: HOXC9 (Homo sapiens, UniProt P31274 178-260, K195R)
HOXC9 (Homo sapiens, UniProt P31274 178-260, K195R), sequence (P31274 178-260 K195R): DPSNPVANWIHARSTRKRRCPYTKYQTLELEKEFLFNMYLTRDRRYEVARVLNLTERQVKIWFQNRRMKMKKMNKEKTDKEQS

HOXA7 [20] = target: HOXA7 (Homo sapiens, UniProt P31268 116-202)
HOXA7 (Homo sapiens, UniProt P31268 116-202), sequence (P31268 116-202): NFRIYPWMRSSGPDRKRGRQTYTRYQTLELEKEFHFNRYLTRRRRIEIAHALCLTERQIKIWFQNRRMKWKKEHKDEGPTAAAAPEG

HOXC10 [21] = target: HOXC10 (Homo sapiens, UniProt Q9NYD6 254-340)
HOXC10 (Homo sapiens, UniProt Q9NYD6 254-340), sequence (Q9NYD6 254-340): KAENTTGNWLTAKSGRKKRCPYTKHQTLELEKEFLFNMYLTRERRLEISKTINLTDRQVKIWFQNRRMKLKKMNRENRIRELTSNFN

PAX4 [22] = target: T6, PAX4 (Homo sapiens, UniProt O43316 9-242, R200K)
T6 sequence: T4 sequence with V169F, R192K

HOXB9 [23] = target: HOXB9 (Homo sapiens, UniProt P17482 171-250)
HOXB9 (Homo sapiens, UniProt P17482 171-250), sequence (P17482 171-250): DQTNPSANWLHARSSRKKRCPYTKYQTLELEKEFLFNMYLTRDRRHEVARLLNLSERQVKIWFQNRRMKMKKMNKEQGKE

HOXB4 = HOXB4 (Homo sapiens, UniProt P17483 148-234, V174I)
HOXB4, sequence (P17483 148-234 V174I): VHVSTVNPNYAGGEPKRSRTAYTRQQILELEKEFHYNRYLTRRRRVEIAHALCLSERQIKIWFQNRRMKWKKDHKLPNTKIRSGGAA

HOXC9 [24] = target: HOXC9 (Homo sapiens, UniProt P31274 178-260)
HOXC9 (Homo sapiens, UniProt P31274 178-260), sequence (P31274 178-260): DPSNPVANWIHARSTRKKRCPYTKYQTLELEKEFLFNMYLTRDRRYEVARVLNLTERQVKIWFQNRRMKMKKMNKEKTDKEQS

HOXC9 [25] = target: HOXC9 (Homo sapiens, UniProt P31274 178-260, R193K)
HOXC9 (Homo sapiens, UniProt P31274 178-260, R193K), sequence (P31274 178-260 R193K): as the sequence (P31274 178-260) above, with R16K counted along it

HOXC10 [26] = target: HOXC10 (Homo sapiens, UniProt Q9NYD6 254-340, K271E)
HOXC10 (Homo sapiens, UniProt Q9NYD6 254-340, K271E), sequence (Q9NYD6 254-340 K271E): as the sequence (Q9NYD6 254-340) above, with K18E counted along it

HOXB9 [27] = target: HOXB9 (Homo sapiens, UniProt P17482 171-250, R186Q)
HOXB9 (Homo sapiens, UniProt P17482 171-250, R186Q), sequence (P17482 171-250 R186Q): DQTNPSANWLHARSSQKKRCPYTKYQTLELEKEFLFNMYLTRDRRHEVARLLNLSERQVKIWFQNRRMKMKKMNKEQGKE

HOXC9 [28] = target: HOXC9 (Homo sapiens, UniProt P31274 178-260, R222W)
HOXC9 (Homo sapiens, UniProt P31274 178-260, R222W), sequence (P31274 178-260 R222W): as the sequence (P31274 178-260) above, with R45W counted along it

HOXA7 [29] = target: HOXA7 (Homo sapiens, UniProt P31268 116-202, W177C)
HOXA7 (Homo sapiens, UniProt P31268 116-202, W177C), sequence (P31268 116-202 W177C): as the sequence (P31268 116-202) above, with W62C counted along it

Sequence: AGCCCGGA
- binding signal (VENTX [1]): 8.11 upbm affinity estimate (log intensity, higher = more binding, comparable within an allelic series)
- binding signal (VENTX [2]): 7.92 upbm affinity estimate (log intensity, higher = more binding, comparable within an allelic series)
- binding signal (VENTX [3]): 8.12 upbm affinity estimate (log intensity, higher = more binding, comparable within an allelic series)

Sequence: GCGCGAAC
- binding signal (VENTX [1]): 8.01 upbm affinity estimate (log intensity, higher = more binding, comparable within an allelic series)
- binding signal (VENTX [2]): 8 upbm affinity estimate (log intensity, higher = more binding, comparable within an allelic series)
- binding signal (VENTX [3]): 8.06 upbm affinity estimate (log intensity, higher = more binding, comparable within an allelic series)
- binding signal (VAX1 [4]): 7.03 upbm affinity estimate (log intensity, higher = more binding, comparable within an allelic series)
- binding signal (VAX1 [5]): 7.1 upbm affinity estimate (log intensity, higher = more binding, comparable within an allelic series)
- binding signal (VAX1 [6]): 7.1 upbm affinity estimate (log intensity, higher = more binding, comparable within an allelic series)

Sequence: CCATTAGC
- binding signal (VENTX [1]): 12.2 upbm affinity estimate (log intensity, higher = more binding, comparable within an allelic series)
- binding signal (VENTX [2]): 12.9 upbm affinity estimate (log intensity, higher = more binding, comparable within an allelic series)
- binding signal (VENTX [3]): 11.9 upbm affinity estimate (log intensity, higher = more binding, comparable within an allelic series)
- binding signal (HOXA2 [7]): 12.3 upbm affinity estimate (log intensity, higher = more binding, comparable within an allelic series)
- binding signal (HOXA4): 11.4 upbm affinity estimate (log intensity, higher = more binding, comparable within an allelic series)
- binding signal (HOXA2 [8]): 13.1 upbm affinity estimate (log intensity, higher = more binding, comparable within an allelic series)
- binding signal (HOXA2 [9]): 10.6 upbm affinity estimate (log intensity, higher = more binding, comparable within an allelic series)
- binding signal (HOXA2 [10]): 12 upbm affinity estimate (log intensity, higher = more binding, comparable within an allelic series)
- binding signal (VAX1 [6]): 12.4 upbm affinity estimate (log intensity, higher = more binding, comparable within an allelic series)

Sequence: ACATATTA
- binding signal (VENTX [1]): 10.6 upbm affinity estimate (log intensity, higher = more binding, comparable within an allelic series)
- binding signal (VENTX [2]): 11.3 upbm affinity estimate (log intensity, higher = more binding, comparable within an allelic series)
- binding signal (VENTX [3]): 10.4 upbm affinity estimate (log intensity, higher = more binding, comparable within an allelic series)
- binding signal (ALX3): 8.55 upbm affinity estimate (log intensity, higher = more binding, comparable within an allelic series)
- binding signal (PAX4 [11]): 10.8 upbm affinity estimate (log intensity, higher = more binding, comparable within an allelic series)
- binding signal (PAX4 [12]): 11 upbm affinity estimate (log intensity, higher = more binding, comparable within an allelic series)

Sequence: GCCCCGGC
- binding signal (VENTX [1]): 8.07 upbm affinity estimate (log intensity, higher = more binding, comparable within an allelic series)
- binding signal (VENTX [2]): 7.98 upbm affinity estimate (log intensity, higher = more binding, comparable within an allelic series)
- binding signal (VENTX [3]): 7.96 upbm affinity estimate (log intensity, higher = more binding, comparable within an allelic series)
- binding signal (ALX1 [13]): 6.69 upbm affinity estimate (log intensity, higher = more binding, comparable within an allelic series)
- binding signal (ALX1 [14]): 6.67 upbm affinity estimate (log intensity, higher = more binding, comparable within an allelic series)
- binding signal (ALX1 [15]): 6.32 upbm affinity estimate (log intensity, higher = more binding, comparable within an allelic series)

Sequence: CATTAGCG
- binding signal (VENTX [1]): 11.8 upbm affinity estimate (log intensity, higher = more binding, comparable within an allelic series)
- binding signal (VENTX [2]): 12.7 upbm affinity estimate (log intensity, higher = more binding, comparable within an allelic series)
- binding signal (VENTX [3]): 11.6 upbm affinity estimate (log intensity, higher = more binding, comparable within an allelic series)
- binding signal (HOXA2 [7]): 12.3 upbm affinity estimate (log intensity, higher = more binding, comparable within an allelic series)
- binding signal (HOXA4): 11.4 upbm affinity estimate (log intensity, higher = more binding, comparable within an allelic series)
- binding signal (HOXA2 [8]): 13.1 upbm affinity estimate (log intensity, higher = more binding, comparable within an allelic series)
- binding signal (HOXA2 [9]): 10.7 upbm affinity estimate (log intensity, higher = more binding, comparable within an allelic series)
- binding signal (HOXA2 [10]): 12.1 upbm affinity estimate (log intensity, higher = more binding, comparable within an allelic series)

Sequence: AGTCTGCC
- binding signal (VENTX [1]): 8.03 upbm affinity estimate (log intensity, higher = more binding, comparable within an allelic series)
- binding signal (VENTX [2]): 8.12 upbm affinity estimate (log intensity, higher = more binding, comparable within an allelic series)
- binding signal (VENTX [3]): 8.07 upbm affinity estimate (log intensity, higher = more binding, comparable within an allelic series)
- binding signal (ALX1 [13]): 6.46 upbm affinity estimate (log intensity, higher = more binding, comparable within an allelic series)
- binding signal (ALX1 [14]): 6.59 upbm affinity estimate (log intensity, higher = more binding, comparable within an allelic series)
- binding signal (ALX1 [15]): 6.61 upbm affinity estimate (log intensity, higher = more binding, comparable within an allelic series)

Sequence: CCTGCTGC
- binding signal (VENTX [1]): 8.37 upbm affinity estimate (log intensity, higher = more binding, comparable within an allelic series)
- binding signal (VENTX [2]): 8.45 upbm affinity estimate (log intensity, higher = more binding, comparable within an allelic series)
- binding signal (VENTX [3]): 8.42 upbm affinity estimate (log intensity, higher = more binding, comparable within an allelic series)
- binding signal (HOXB6 [16]): 9.18 upbm affinity estimate (log intensity, higher = more binding, comparable within an allelic series)
- binding signal (HOXB6 [17]): 9.23 upbm affinity estimate (log intensity, higher = more binding, comparable within an allelic series)

Sequence: CCATTAGG
- binding signal (VENTX [1]): 11.7 upbm affinity estimate (log intensity, higher = more binding, comparable within an allelic series)
- binding signal (VENTX [2]): 12.4 upbm affinity estimate (log intensity, higher = more binding, comparable within an allelic series)
- binding signal (VENTX [3]): 11.4 upbm affinity estimate (log intensity, higher = more binding, comparable within an allelic series)

Sequence: CATTAATA
- binding signal (HOXB9 [18]): 10.2 upbm affinity estimate (log intensity, higher = more binding, comparable within an allelic series)
- binding signal (HOXC9 [19]): 12.7 upbm affinity estimate (log intensity, higher = more binding, comparable within an allelic series)
- binding signal (HOXA7 [20]): 11.5 upbm affinity estimate (log intensity, higher = more binding, comparable within an allelic series)
- binding signal (HOXC10 [21]): 12.2 upbm affinity estimate (log intensity, higher = more binding, comparable within an allelic series)
- binding signal (PAX4 [22]): 11.6 upbm affinity estimate (log intensity, higher = more binding, comparable within an allelic series)
- binding signal (HOXB6 [16]): 10.1 upbm affinity estimate (log intensity, higher = more binding, comparable within an allelic series)
- binding signal (HOXB9 [23]): 12 upbm affinity estimate (log intensity, higher = more binding, comparable within an allelic series)
- binding signal (HOXB4): 13.6 upbm affinity estimate (log intensity, higher = more binding, comparable within an allelic series)
- binding signal (HOXC9 [24]): 12.6 upbm affinity estimate (log intensity, higher = more binding, comparable within an allelic series)
- binding signal (HOXC9 [25]): 12.6 upbm affinity estimate (log intensity, higher = more binding, comparable within an allelic series)
- binding signal (HOXC10 [26]): 11.9 upbm affinity estimate (log intensity, higher = more binding, comparable within an allelic series)
- binding signal (HOXB9 [27]): 11.7 upbm affinity estimate (log intensity, higher = more binding, comparable within an allelic series)
- binding signal (HOXC9 [28]): 11.1 upbm affinity estimate (log intensity, higher = more binding, comparable within an allelic series)
- binding signal (HOXA7 [29]): 9 upbm affinity estimate (log intensity, higher = more binding, comparable within an allelic series)
- binding signal (HOXB6 [17]): 11.9 upbm affinity estimate (log intensity, higher = more binding, comparable within an allelic series)

Sequence: CGATTACG
- binding signal (VENTX [1]): 10.5 upbm affinity estimate (log intensity, higher = more binding, comparable within an allelic series)
- binding signal (HOXA7 [20]): 9.64 upbm affinity estimate (log intensity, higher = more binding, comparable within an allelic series)
- binding signal (HOXA7 [29]): 8.74 upbm affinity estimate (log intensity, higher = more binding, comparable within an allelic series)
